The nature of assay [1]: qHTS assay to identify small molecule antagonists of the sonic hedgehog signaling (Shh) pathway (AID 1259369; calls by dose curve; further: nearly all actives have a fitted effect of over 45% in size). The gist of the method:
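Conditioned medium drives Shh signalling in 3T3Gli1-Luc cells; compounds in DMSO co-applied, 24hr at 37 C, then luciferase luminescence.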

The target of assay [2] is Estrogen receptor beta (Homo sapiens) (UniProt Q92731). Put plainly: qHTS assay to identify small molecule agonists of the estrogen receptor beta (ER-beta) signaling pathway (AID 1259377; active means well fitted activation curve with a large enough effect in the signal ratio in the repeat runs, not every such curve was filed as active; the % refers to the signal ratio). An outline of the steps:
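qHTS in ER-beta-UAS-bla HEK293T cells: 6 hr settling, then 16 hr compound at 37C, then LiveBLAzer substrate 2 h at RT before fluorescence reading.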
On the technique in general: qHTS replaces the single test concentration by a dilution series.

For assay [3] the target is unchanged. As to the kind of experiment: qHTS assay to identify small molecule antagonists of the estrogen receptor beta (ER-beta) signaling pathway (AID 1259378; active means well fitted inhibition curve with a large enough effect in the signal ratio in the repeat runs, not every such curve was filed as active; the % refers to the signal ratio). An outline of the steps:
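ER-beta-UAS-bla HEK293T (GripTite) cells in 2% charcoal-stripped FBS medium were preincubated 6 hr at 37C, dosed with compound, then stimulated with 1 nM E2 (final) for 16 hr; beta-lactamase reporter read by B/G FRET fluorescence after 2 hr substrate loading.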

The nature of assay [4]: qHTS assay to identify small molecule agonists of the androgen receptor (AR) signaling pathway in the presence of an antagonist - cell viability counter screen (AID 1259379). Further: nearly all actives have a fitted effect of over 25% in size. Further: potency means the concentration at half of the fitted maximal effect. The gist of the method: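 A CellTiter-Fluor read-out measured viability of MDA-kb2 reporter cells (MMTV promoter with AR and GR response elements). Treatment: nilutamide 3.0uM final with compounds at 15 concentrations, 16 hr, 37C, 0% CO2.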

A short description of assay [5]: qHTS assay to identify small molecule agonists of the estrogen receptor beta (ER-beta) signaling pathway - cell viability counter screen (AID 1259380). Further: nearly all actives have a fitted effect of over 30% in size. The gist of the method: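 Cells used were ER-beta-UAS-bla HEK293T in medium with 2% charcoal-stripped FBS. They were treated for 16 hr at 37C. Viability came from CellTiter-Glo luminescence.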
The nature of assay [6]: qHTS assay to identify small molecule antagonists of the estrogen receptor beta (ER-beta) signaling pathway - cell viability counter screen (AID 1259382). Further: series mostly up to about 92 µM; nearly all actives have a fitted effect of over 55% in size. The gist of the method:
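Agonist-stimulated (1nM E2) ER-beta-UAS-bla HEK293T cells are incubated with library compounds for 16 hr at 37C. Cell viability is then assessed in the reporter-assay wells by adding CellTiter-Glo and reading luminescence after 30 min.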

Assay [7] addresses Estrogen receptor (Homo sapiens) (UniProt P03372). Put plainly: qHTS assay to identify small molecule agonists of the estrogen receptor alpha (ER-alpha) signaling pathway in the presence of an antagonist (AID 1259383; calls by dose curve; further: top concentration of the series differs between compounds; nearly all actives have a fitted effect of over 15% in size). The gist of the method:
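Using VM7Luc4E2 cells seeded 24hr before treatment, antagonist ICI-182,780 (10.0nM final) was added, followed by compounds at 15 concentrations. Plates incubated 22hr; ONE-Glo luminescence quantified reporter activity.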

Assay [8] is described as follows: qHTS assay to identify small molecule agonists or antagonists of the thyroid stimulating hormone receptor (TSHR) signaling pathway - wild type cell line counter screen (AID 1259384; calls by dose curve). The gist of the method:
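Wild-type HEK293 cells were plated 18 h at 37 C/5% CO2, pin-dosed with compound plus Ro20-1724 medium, held 30 min at room temperature, then given cAMP-d2 and anti-cAMP-cryptate; fluorescence was read after 1 h. Fifteen concentrations, triplicate.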

Assay [9] deals with Thyrotropin receptor (Homo sapiens) (UniProt P16473). Put plainly: qHTS assay to identify small molecule antagonists of the thyroid stimulating hormone receptor (TSHR) signaling pathway (AID 1259385; calls by dose curve; further: nearly all actives have a fitted effect of over 20% in size). The gist of the method: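 TSHR-HEK293 cells were plated and held 18 h at 37C/5% CO2, then given compound plus Ro20-1724 and stimulated with TSH at 1.5 ng/mL final. After 30 min at room temperature, cAMP was detected with cAMP-d2/anti-cAMP-cryptate (1 h) by fluorescence.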
Sequence of Thyrotropin receptor (Homo sapiens) (P16473 whole entry, looked up): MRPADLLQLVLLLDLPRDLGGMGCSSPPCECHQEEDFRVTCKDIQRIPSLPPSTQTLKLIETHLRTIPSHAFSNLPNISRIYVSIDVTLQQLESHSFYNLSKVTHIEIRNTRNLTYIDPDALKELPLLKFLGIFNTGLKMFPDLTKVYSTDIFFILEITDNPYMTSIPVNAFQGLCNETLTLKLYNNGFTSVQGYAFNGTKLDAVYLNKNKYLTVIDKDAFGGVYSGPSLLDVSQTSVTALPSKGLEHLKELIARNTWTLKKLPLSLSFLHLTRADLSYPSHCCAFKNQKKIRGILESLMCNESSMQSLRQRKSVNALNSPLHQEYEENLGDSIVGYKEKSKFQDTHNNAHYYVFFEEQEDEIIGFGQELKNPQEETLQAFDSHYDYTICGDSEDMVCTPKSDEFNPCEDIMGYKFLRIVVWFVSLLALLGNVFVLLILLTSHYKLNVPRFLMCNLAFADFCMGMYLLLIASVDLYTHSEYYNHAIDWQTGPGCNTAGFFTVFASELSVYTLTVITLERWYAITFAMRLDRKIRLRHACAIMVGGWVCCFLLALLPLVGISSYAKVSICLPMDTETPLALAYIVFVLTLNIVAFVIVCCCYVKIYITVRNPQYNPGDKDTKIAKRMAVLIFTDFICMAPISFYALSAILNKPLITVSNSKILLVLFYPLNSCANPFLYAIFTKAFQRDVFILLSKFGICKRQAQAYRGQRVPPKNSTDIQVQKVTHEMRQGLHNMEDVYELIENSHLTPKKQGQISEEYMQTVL

The nature of assay [10]: qHTS assay to identify small molecule agonists of the estrogen receptor alpha (ER-alpha) signaling pathway in the presence of an antagonist - cell viability counter screen (AID 1259386).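 Further: series mostly up to about 92 µM; cells exposed to compounds for 22 h at 37 °C before the viability read; nearly all actives have a fitted effect of over 30% in size.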 The gist of the method:
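ICI-182,780 at 10.0nM final accompanies the compound titration (15 concentrations, 22hr, 37C) on VM7Luc4E2 cells. The CellTiter-Fluor fluorescence readout runs in the same wells as the luciferase assay.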

The target of assay [11] is Progesterone receptor (Homo sapiens) (UniProt P06401). As to the kind of experiment: qHTS assay to identify small molecule agonists of the progesterone receptor (PR) signaling pathway (AID 1346784; calls by dose curve; further: nearly all actives have a fitted effect of over 30% in size). An outline of the steps: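 Fluorescence from LiveBLAzer B/G FRET substrate cleavage (2 hr, RT) reported PR activation in PR-UAS-bla HEK 293T cells treated 16 hr at 37C/5% CO2 with compounds; medium contained 2% charcoal-stripped FBS.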
Sequence of Progesterone receptor (Homo sapiens) (P06401 whole entry, looked up): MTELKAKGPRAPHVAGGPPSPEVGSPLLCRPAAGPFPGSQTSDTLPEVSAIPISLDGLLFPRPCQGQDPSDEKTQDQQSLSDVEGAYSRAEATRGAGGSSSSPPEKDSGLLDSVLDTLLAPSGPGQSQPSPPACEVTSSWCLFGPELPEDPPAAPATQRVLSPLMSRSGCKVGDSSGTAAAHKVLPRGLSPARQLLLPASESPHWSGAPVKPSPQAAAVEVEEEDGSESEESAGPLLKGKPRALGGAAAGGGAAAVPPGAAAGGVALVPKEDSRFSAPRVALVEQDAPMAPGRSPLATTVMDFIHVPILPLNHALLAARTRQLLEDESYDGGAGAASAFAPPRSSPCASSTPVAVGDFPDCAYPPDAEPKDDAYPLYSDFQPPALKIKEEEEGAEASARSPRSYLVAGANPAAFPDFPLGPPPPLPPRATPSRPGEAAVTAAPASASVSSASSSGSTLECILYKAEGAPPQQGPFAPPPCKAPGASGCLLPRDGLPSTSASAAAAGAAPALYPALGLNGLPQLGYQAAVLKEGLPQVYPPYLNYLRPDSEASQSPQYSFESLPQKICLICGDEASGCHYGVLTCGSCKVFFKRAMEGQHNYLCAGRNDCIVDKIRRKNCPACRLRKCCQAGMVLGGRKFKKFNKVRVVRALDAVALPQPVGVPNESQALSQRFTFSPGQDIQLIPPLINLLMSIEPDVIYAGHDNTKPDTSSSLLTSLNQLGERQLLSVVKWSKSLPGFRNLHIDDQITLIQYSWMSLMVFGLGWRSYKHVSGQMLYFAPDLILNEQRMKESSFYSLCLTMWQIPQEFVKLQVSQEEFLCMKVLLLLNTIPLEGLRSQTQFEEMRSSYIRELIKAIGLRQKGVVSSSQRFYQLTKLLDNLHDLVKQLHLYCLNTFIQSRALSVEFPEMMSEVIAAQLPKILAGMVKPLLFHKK

Assay [12] shares this target. Put plainly: qHTS assay to identify small molecule antagonists of the progesterone receptor (PR) signaling pathway (AID 1346795; active means well fitted inhibition curve with a large enough effect in the signal ratio in the repeat runs, not every such curve was filed as active; the % refers to the signal ratio). The gist of the method:
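Fluorescence intensity measured 2 hr after adding beta-lactamase FRET substrate to PR-UAS-bla HEK293T cells that had been co-treated 16 hr with compound and 1 nM R5020 (final concentration) in 2% charcoal-stripped FBS.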

The nature of assay [13]: qHTS assay to identify small molecule antagonists of the progesterone receptor (PR) signaling pathway - cell viability counter screen (AID 1346798). Further: series mostly up to about 92 µM; nearly all actives have a fitted effect of over 50% in size. The gist of the method:
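CellTiter-Glo luminescence; PR-UAS-bla HEK293T, 3,000 cells/well; compound + R5020, 16 hr, 37C/5% CO2; 30 min RT before read.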

Assay [14] is described as follows: qHTS assay to identify small molecule agonists of the progesterone receptor (PR) signaling pathway - cell viability counter screen (AID 1346799; calls by dose curve; further: nearly all actives have a fitted effect of over 45% in size). An outline of the steps:
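In parallel with the beta-lactamase readout, cytotoxicity toward PR-UAS-bla HEK293T cells was measured by CellTiter-Glo luminescence following 16 hr compound incubation in 2% charcoal-stripped FBS medium.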

Assay [15] can be described thus: qHTS assay to identify small molecule agonists of the TGF-beta/Smad signaling pathway - cell viability counter screen (AID 1346829). Further: top concentration of the series differs between compounds; nearly all actives have a fitted effect of over 45% in size. An outline of the steps: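 In parallel with the Smad reporter read, viability of HEK 293T cells stably carrying SBE-bla is quantified by ATP luminescence following 5 hr compound treatment.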
A short description of assay [16]: qHTS assay to identify small molecule agonists of the TGF-beta/Smad signaling pathway (AID 1346859; active means well fitted activation curve with a large enough effect in the signal ratio in the repeat runs, not every such curve was filed as active; the % refers to the signal ratio; further: series mostly up to about 77 µM). The gist of the method:
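After overnight seeding, SBE-bla HEK 293T cells are dosed with compounds in DMSO and kept 5 hr at 37 C, 5% CO2. LiveBLAzer-type FRET substrate is then applied for 2 hr at room temperature.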

For assay [17], the target named is Thyrotropin-releasing hormone receptor (Homo sapiens) (UniProt P34981). As to the kind of experiment: qHTS assay to identify small molecule antagonists of the thyrotropin-releasing hormone receptor (TRHR) signaling pathway (AID 1346877; active means well fitted inhibition curve with a large enough effect in the repeat runs, not every such curve was filed as active; further: series mostly up to about 51 µM). The gist of the method:
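Screening used HEK293 cells engineered with TRHR, with a brief 5 min room-temperature compound exposure preceding addition of TRH to 1 nM. The read-out was kinetic calcium-dye fluorescence, concentration-response from 15 doses in triplicate.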

Assay [18] has the same target. As to the kind of experiment: qHTS assay to identify small molecule agonists of the thyrotropin-releasing hormone receptor (TRHR) signaling pathway (AID 1346891; calls by dose curve;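 further: HEK293 cells expressing TRHR with calcium dye readout; series mostly up to about 58 µM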). The gist of the method:
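Compounds were tested as agonists at 15 concentrations, in triplicate, on TRHR-Hek293 cells; calcium-sensitive dye fluorescence was recorded for 3 min following addition.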

Assay [19] in a line: qHTS assay to identify small molecule antagonists of the TGF-beta/Smad signaling pathway - cell viability counter screen (AID 1346824). Further: nearly all actives have a fitted effect of over 50% in size. The gist of the method:
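SBE-bla HEK 293T cells were plated overnight at 37 C, then given compounds in DMSO plus TGF-beta1 (added as 0.25 ng/mL solution) for 5 hr. After the bla read, CellTiter-Glo was added to the same wells and luminescence read after 30 min at room temperature.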

Inconclusive results are not listed. Activity calls are given as the source filed them. Unless noted, the call rests on the fitted dose curve; in most records, active means well fitted curve in the direction sought with a large enough effect in the repeat runs; inconclusive means weak or mixed curves; inactive means no such curve, though single readings can be large; an effect the other way counts as inactive or inconclusive.

Sequence of Estrogen receptor (Homo sapiens) (P03372 whole entry, looked up): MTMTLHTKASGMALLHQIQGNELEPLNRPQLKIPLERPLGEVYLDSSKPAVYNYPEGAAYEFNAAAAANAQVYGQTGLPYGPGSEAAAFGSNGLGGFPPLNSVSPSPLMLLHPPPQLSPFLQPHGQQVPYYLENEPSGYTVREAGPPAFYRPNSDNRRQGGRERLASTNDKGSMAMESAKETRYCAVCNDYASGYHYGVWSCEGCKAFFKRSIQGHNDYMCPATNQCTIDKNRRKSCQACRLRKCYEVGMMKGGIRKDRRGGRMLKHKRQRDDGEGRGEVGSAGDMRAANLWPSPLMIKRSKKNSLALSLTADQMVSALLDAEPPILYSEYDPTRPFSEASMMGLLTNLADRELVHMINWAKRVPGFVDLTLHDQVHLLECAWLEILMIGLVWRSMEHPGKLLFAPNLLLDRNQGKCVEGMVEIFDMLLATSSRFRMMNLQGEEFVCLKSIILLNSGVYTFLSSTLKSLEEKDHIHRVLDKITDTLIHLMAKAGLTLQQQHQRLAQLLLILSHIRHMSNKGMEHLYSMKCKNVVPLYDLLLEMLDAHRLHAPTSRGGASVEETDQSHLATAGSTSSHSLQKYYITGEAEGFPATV
Sequence of Estrogen receptor beta (Homo sapiens) (Q92731 whole entry, looked up): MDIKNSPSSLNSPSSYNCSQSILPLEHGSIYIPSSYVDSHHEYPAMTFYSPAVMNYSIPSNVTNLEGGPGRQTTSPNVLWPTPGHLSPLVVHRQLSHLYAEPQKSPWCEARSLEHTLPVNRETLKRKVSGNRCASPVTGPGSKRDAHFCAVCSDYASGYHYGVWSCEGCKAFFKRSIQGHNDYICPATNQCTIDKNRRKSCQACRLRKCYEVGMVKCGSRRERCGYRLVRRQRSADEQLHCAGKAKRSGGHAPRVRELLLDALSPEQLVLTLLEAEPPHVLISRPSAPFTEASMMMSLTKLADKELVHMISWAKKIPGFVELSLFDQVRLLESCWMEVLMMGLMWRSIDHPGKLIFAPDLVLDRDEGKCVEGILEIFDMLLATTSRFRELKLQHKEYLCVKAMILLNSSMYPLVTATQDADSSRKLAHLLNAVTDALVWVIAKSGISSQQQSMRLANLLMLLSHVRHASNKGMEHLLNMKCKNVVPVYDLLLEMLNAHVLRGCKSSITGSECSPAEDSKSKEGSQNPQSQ
Sequence of Thyrotropin-releasing hormone receptor (Homo sapiens) (P34981 whole entry, looked up): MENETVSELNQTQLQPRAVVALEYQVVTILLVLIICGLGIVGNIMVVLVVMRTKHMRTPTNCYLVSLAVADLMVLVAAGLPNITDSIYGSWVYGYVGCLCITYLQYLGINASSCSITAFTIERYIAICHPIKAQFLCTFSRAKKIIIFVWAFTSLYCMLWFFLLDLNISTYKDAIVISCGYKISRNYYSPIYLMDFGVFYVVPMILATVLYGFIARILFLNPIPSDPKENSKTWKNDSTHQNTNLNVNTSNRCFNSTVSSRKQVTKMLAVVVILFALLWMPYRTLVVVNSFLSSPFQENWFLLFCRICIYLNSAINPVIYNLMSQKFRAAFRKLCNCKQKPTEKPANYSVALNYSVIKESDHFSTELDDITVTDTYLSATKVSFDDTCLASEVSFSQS

With `C=C(C)C(=O)OCCC[Si](OC)(OC)OC`, the Potency entry in assay [1], in [2], in assay [3], in [4], in [5] and in assay [6] was “inactive” in each case. Further, the Potency result in assay [7], in assay [10], in assay [11], in [12], in assay [13] and in assay [14] was “inactive” throughout. Also, the Potency entry in assay [15] and in assay [18] was “inactive” each time. Moreover, the molecule was classed as inactive in [8], in assay [9], in assay [16] and in [17].
Take `OC1CCCC1`: the Potency entry in [1], in assay [2], in assay [3], in assay [4], in [5] and in assay [6] was “inactive” each time. In addition, the Potency entry in assay [7], in assay [10], in assay [11], in assay [12], in [13] and in [14] was “inactive” throughout. Also, the Potency result in assay [19], in assay [15] and in assay [18] was “inactive” each time. Moreover, the molecule was called inactive in assay [8], in assay [16] and in assay [17].
In the case of `C[C@@H](O)[C@H]1C(=O)N2C(C(=O)O)=C(S[C@@H]3CN[C@H](C(=O)N(C)C)C3)[C@H](C)[C@H]12`, the Potency result in [1], in assay [2], in [3], in assay [4], in [5] and in assay [6] was “inactive” throughout. Besides, the Potency result in assay [10], in assay [11], in assay [12], in assay [13], in assay [14] and in [19] was “inactive” in each case. Further, in [15], the Potency entry was “inactive”. Further, the result in assay [8], in assay [9] and in assay [16] was inactive.
`O=S(=O)(O)CCS`: the Potency result in [1], in assay [2], in assay [3], in assay [4], in assay [5] and in assay [6] was “inactive” throughout. For the same molecule, the Potency result in assay [7], in assay [10], in assay [11], in assay [12], in assay [13] and in assay [14] was “inactive” throughout. The Potency entry in assay [19], in assay [15] and in assay [18] was “inactive” throughout. In addition, the result in assay [8], in [16] and in assay [17] was inactive.
Regarding `ClC1=C(Cl)C(Cl)(Cl)C(Cl)=C1Cl`, the Potency result in [1], in assay [2], in [3], in assay [5], in assay [6] and in assay [7] was “inactive” in each case. The Potency result in assay [10], in [11], in assay [13], in assay [14], in [19] and in [15] was “inactive” throughout. Also, the Potency result in [18] is “inactive”. Moreover, the Potency in assay [4] is 43.3 µM (active). For the same molecule, the molecule was called inactive in assay [8], in assay [16] and in assay [17].
For the molecule `Clc1cc(Cl)c(Cl)cc1Cl`, the Potency entry in assay [1], in [2], in assay [3], in [4], in assay [5] and in assay [6] was “inactive” throughout. Besides, the Potency entry in [7], in [10], in assay [11], in [13], in [14] and in assay [15] was “inactive” each time. Moreover, the molecule was called inactive in assay [16].
Regarding `C=C(C)C(=O)OCCCCCCCCCCCC`, the Potency entry in [1], in assay [2], in assay [3], in assay [4], in assay [5] and in [6] was “inactive” in each case. Besides, the Potency result in [7], in [10], in [11], in assay [12], in assay [13] and in assay [14] was “inactive” in each case. Further, the Potency entry in [15] and in [18] was “inactive” in each case. In addition, the call in assay [8], in assay [9], in assay [16] and in assay [17] was inactive.

Values taken from PubChem BioAssay (Tox21).
